Screen size: about 290,000 compounds; about 1,800 (0.62%) were called active. Shown is part of a subset that was picked to be rich in actives. Values without a mark were called inactive. No stated cut-off is given here; in the data, active means inhibition above about 50%; inactive means the rest.

The nature of this experiment: inhibition of NOD2-driven NF-kB reporter – cell-based, luminescence, uHTS, HEK293 (AID 1566). The note with it: HEK293 NOD2/NF-kB luciferase reporter, at 4 µM, active compounds read high. For orientation: In a reporter assay the amount or activity of a reporter protein is the signal.
The term inhibition denotes the change of the read-out against control, counted positive when it falls. Turning to `COCc1cc(=O)[nH]c(Nc2nc3ccccc3o2)n1`, the inhibition is -130%. For `Cc1ccc(C(C#N)c2ccc3c(C(F)(F)F)cc(C(F)(F)F)nc3n2)cc1` (centres undefined), the inhibition was 19.1%. As to `COc1ccccc1OCc1nnc(SCC(=O)N2CCCCC2)o1`, the inhibition was -9.8%. Then `CCCc1cc(C(=O)Nc2ccc(C(=O)c3ccccc3)cc2)n(C)n1`, with 54.7% (active). In the case of `CC(C)CC(N)c1cn([C@@H](CCC(=O)O)C(=O)N2CCNCC2)nn1` (some centres undefined) it was -7.7%; in that of `Cc1nc2ccc(NC(=O)c3ccc(S(=O)(=O)N(C)c4ccccc4)cc3)cc2s1`, 35.2%.

Consider `COc1ccc(-n2ncc3c(NC(C)C)ncnc32)cc1`, for which the inhibition was 13.8%. Take `O=C(CN1C(=O)c2ccccc2S1(=O)=O)c1ccccc1`: the inhibition was 52.5% (active). Take `CCCCOCC(O)CN1CCN(C(C)=O)CC1` (centres undefined): the inhibition was 10.9%. Then `Cc1cccc(-c2cc3c(N=O)c4ccccc4c-3n[nH]2)c1`, with -162%; and `COc1ccc(O)c(-c2[nH]ncc2C(=O)c2cccc(C)c2)c1`, with 9.9%; and `CCN(CC)c1ccc2cc(C(C)=O)c(=O)oc2c1`, with -9.9%. In the case of `Cc1nc(N2CCN(C(=O)CCC(=O)O)CC2)c2c(C)c(C)sc2n1` it was 13.1%; in that of `Nc1nc(N2CCCCC2)nc2ccccc12`, -20.9%; in that of `O=C(CCNS(=O)(=O)c1ccc(Br)cc1)NCCc1ccc(Cl)cc1`, -1.7%. In the case of `Clc1cccc(-c2ccnc3nc(-n4cccc4)nn23)c1` it was 5.6%. As for `O=C(N/N=C/c1ccccc1O)C1CC(=O)N(c2ccc(F)cc2)C1` (centres undefined), the inhibition is 59.3% (active). In the case of `O=C(O)CC1NC(=O)N(c2ccc(Cl)cc2)C1=O` (centres undefined) it was 5.4%; in that of `Cc1ccc(OCC(=O)c2cc(C)c(C)cc2C)c([N+](=O)[O-])n1`, 12.2%. In the case of `O=C(CN1CCN(C(c2ccccc2)c2ccccc2)CC1)Nc1ccc(N2CCOCC2)cc1`, the inhibition is 6.9%. In the case of `C=CCn1c(SCC(=O)Nc2ccc(-c3nc4ccc(C)cc4s3)cc2)nnc1-c1ccccc1` it was -69.8%.

Consider `O=C1CCCN2N=C(SCC(=O)Nc3cccc(Cl)c3)SC2=N1`, for which the inhibition was 43.7%.

For the molecule `CC(=O)Nc1ccccc1OCC(=O)N(Cc1ccccc1)C(C)C`, the inhibition is 19.2%. As to `CN(Cc1ccccc1)C(=O)[C@H]1CCC(=O)N1Cc1ccco1`, the inhibition is -2.2%. Regarding `Cc1cc(C(=O)NCc2cccs2)ccc1[N+](=O)[O-]`, the inhibition is 0.2%.

On to `O=[N+]([O-])c1ccc(N2CCN(c3ccc(Cl)nn3)CC2)c(Cl)c1`, for which the inhibition was -52.2%. Then `O=C(Nc1ccc(C(=O)N2CCOCC2)cc1)c1cccc(Br)c1`, with 8%; and `CN1C(=O)/C(=C/c2ccccc2F)Sc2ccc(C(=O)N3CCCC3)cc21`, with 37.3%.

For the molecule `C(C#CCCCCCCCCC[n+]1ccccc1)#CCCCCCCCCC[n+]1ccccc1`, the inhibition is 68% (active).

Consider `Cc1cccc(/C=N\NC(=O)c2ccccc2-n2cccc2)c1`, for which the inhibition is -1.5%. `OC(c1cccc(Cl)c1)c1nccc2ccccc12` (centres undefined): the inhibition is 2.5%. For the molecule `CCn1c(SCC(=O)N2CCN(c3ccccc3)CC2)nnc1-c1c[nH]c2ccccc12`, the inhibition is 6.3%. In the case of `O=C(CSc1nnc(-c2ccc(F)cc2)o1)Nc1ccc(S(=O)(=O)N2CCCCCC2)cc1` it was -4.4%; in that of `Cc1ncc(CO)c(/C=N/Nc2ccc(C(F)(F)F)cn2)c1O`, 59.1% (active); in that of `C=CCn1c(C)cc(C2=NNC(=NCc3ccccc3)SC2)c1C`, -78%. Regarding `Cc1ccc(S(=O)(=O)Nc2ccccc2C(=O)N2CCN(C)CC2)cc1`, the inhibition was 4%. Turning to `O=C(Nc1cc(S(=O)(=O)N2CCCC2)ccc1OCC(F)(F)F)c1ccccc1F`, the inhibition is 6.6%. In the case of `Oc1ccc(N=Nc2ccc3c(c2)OCCO3)c2ncccc12` it was -8.2%; in that of `CCN1CCN(c2ccc(NC(=O)COc3ccc([N+](=O)[O-])cc3)cc2)CC1`, -32.4%.

In the case of `CSc1ncc(Cl)c(C(=O)Nc2c(C)cccc2C)n1`, the inhibition is -5.2%. As to `O=S(=O)(Nc1cc(Sc2cccc3cccnc23)c(O)c2ccccc12)c1ccc(F)cc1`, the inhibition was -2.1%. Consider `CC1=CC(=C2C(=O)c3ccccc3C2=O)C=C(C)N1C`, for which the inhibition is -61.9%. For `Cc1cc(C(=O)COC(=O)c2ccc[nH]c2=O)c(C)n1-c1ccc(F)cc1`, the inhibition is -12.8%. Take `COc1ccc(S(=O)(=O)Nc2nc3ccccc3nc2Nc2ccc3c(c2)OCO3)cc1`: the inhibition is 25.7%. For `CC(=O)N(c1ccccc1)C1CCCC1`, the inhibition was 16.4%.

For `CC1CCN(C(=O)Cn2c(=O)oc3ccccc32)CC1`, the inhibition was -2.3%. In the case of `COc1ccc(Cc2nc3ccc(C(=O)NCCn4cccn4)cc3o2)cc1` it was -0.5%; in that of `Cc1nc(SCc2cccc(C(=O)O)c2)nc2c1CCCC2`, 11%. Then `O=C(O)c1cccc(-c2ccc(/C=C3/SC(=Nc4ccccc4)N(Cc4cccnc4)C3=O)o2)c1`, with 53.1% (active); and `CC[n+]1c(C)sc2cc(C)ccc21`, with 5.7%; and `COC(=O)CCn1nnc(-c2ccc(C)cc2)n1`, with -23.2%.

Take `CC(=O)Nc1ccc(S(=O)(=O)Nc2ccc3ccccc3n2)cc1`: the inhibition was 10.8%. Then `Cc1noc(C)c1C(=O)N1CCC2(CC1)Oc1ccc(F)cc1C(=O)C21CC(c2ccc(Cl)cc2)=NO1` (centres undefined), with 13%; and `CNC(=S)N/N=C/c1c(C)c(C(=O)c2ccc(F)cc2)n2ccccc12`, with 25.2%. For the molecule `CC1=C(C(=O)OCc2ccccc2)C(c2cccc([N+](=O)[O-])c2)NC(=O)N1CCCCCC(=O)O` (centres undefined), the inhibition is 10.6%. On to `CCCCNC(=O)c1cn(CC)c2ccc(S(=O)(=O)N3CCCCCC3)cc2c1=O`, for which the inhibition was -6.4%.

For `CCOC(=O)C1=C2c3ccc4ccccc4c3CC(C)(C)N2C(=O)C1=O`, the inhibition is 17.7%. Then `CCOc1ccc(N(C)c2ccc(/C=C3/SC(=S)NC3=O)cc2)cc1`, with -2.9%; and `Cc1c(/C(O)=C2/C(=O)C(=O)N(CCN(C)C)C2c2ccc(C(C)C)cc2)cnn1-c1ccccc1` (centres undefined), with 28.4%. In the case of `O=C(/C=C/c1cn(-c2ccccc2)nc1-c1cccnc1)c1ccco1` it was -74.6%.

For the molecule `CC(=C/c1ccccc1)/C=N/Nc1nc(N2CCOCC2)nc(N2CCOCC2)n1`, the inhibition is -9.3%. In the case of `N#CC1=C(SCC(=O)NC2CC2)NC(=O)C(C#N)C12CCCCC2` (centres undefined) it was -1.6%; in that of `CC1Sc2ccc(S(=O)(=O)N3CCC(C(=O)Nc4cccc(Cl)c4)CC3)cc2NC1=O` (centres undefined), 14.4%; in that of `COc1ccccc1C(CC(=O)Nc1ccc(Cl)cc1)c1ccc(OC(C)C)cc1` (centres undefined), 2.5%. With `CCOCCCNCc1cc(Br)ccc1OCc1ccccc1`, the inhibition is 19%. As to `CCN(CC)c1ccc(/C=N/NC(=O)C(O)(c2ccccc2)c2ccccc2)o1`, the inhibition is 3.6%. Consider `COc1ccc(N2CCN(C(=O)Cn3c(=O)[nH]c4ccsc4c3=O)CC2)cc1`, for which the inhibition was 0.6%. In the case of `O=c1c2ccccc2cnn1CCOc1cccc(Br)c1`, the inhibition was -63.9%. Turning to `C/C(Cn1nnc([N+](=O)[O-])n1)=N\NC(=O)c1ccc(O)cc1`, the inhibition is 37.7%. In the case of `O=C(Cn1ncc2c3ccccc3n(Cc3ccc(F)cc3)c2c1=O)N1CCN(c2ncccn2)CC1` it was 15.9%; in that of `Cc1cccc(NC(=O)CCSc2ccccc2)c1C`, -32.5%. Then `Nc1cc(=O)[nH]c(SCc2ccccc2Cl)n1`, with 23.4%. Then `CC(C)CNC(=O)CSc1nc2scc(-c3ccccc3)c2c(=O)[nH]1`, with 37.7%; and `COCCn1c(C)cc(C2=NNC(=Nc3ccc(OC)cc3)SC2)c1C`, with -9.9%; and `COc1ccc(-c2nn(C)c(=O)c3ccccc23)cc1NC(=O)COc1ccccc1`, with 31.2%. For the molecule `Cn1c(Sc2ccccc2Cl)c(C=O)c2ccccc21`, the inhibition is 36.9%. Then `CCCCCCc1cc2cc(C(=O)Nc3ccccc3)c(=O)oc2cc1O`, with -36.8%; and `Cc1ccc(-n2nnc3c(=O)n(CC(=O)NCc4ccco4)cnc32)cc1`, with 17.7%; and `O=[N+]([O-])c1ccc(Sc2cccc[n+]2[O-])c2nonc12`, with 93% (active). In the case of `C=CCn1c(C)cc(C(=O)COc2ccc(S(=O)(=O)N3CCCC3)cc2[N+](=O)[O-])c1C` it was -1.6%; in that of `COc1cc(NC(=O)COc2ccc(Cl)cc2)ccc1-c1cc2ccccc2oc1=O`, 16.1%. In the case of `CN(C)c1ccc(C2N(C(=O)N3CCOCC3)CCN2S(=O)(=O)c2ccccc2)cc1` (centres undefined), the inhibition was 13.1%. Then `Cc1cccc(N2CCN(C(=O)CCCn3c(=S)[nH]c4cc5c(cc4c3=O)OCO5)CC2)c1C`, with 38.2%.

As to `CCc1ccc(OCC(=O)NC(=S)Nc2ccc(C(C)=O)cc2)c(Br)c1`, the inhibition is 41.8%. As for `[O-][N+]1=C2CCC/C(=N\O)C2=NC12CCCCC2`, the inhibition was -8.9%.

For the molecule `CCOC(=O)C(=CNc1ccc(C#N)cc1)C(=O)OCC`, the inhibition was 8.2%. Then `CCc1ccc(C(O)(C(C)C)C(CN2CCOCC2)c2ccccc2)cc1` (centres undefined), with 0.6%; and `Cc1oc(-c2ccccc2Cl)nc1CN1CCCC1c1ccc(F)cc1` (centres undefined), with 0.4%.

As for `Cn1c(NC2CCCCC2)cc(=O)n(C)c1=O`, the inhibition was 15.2%. On to `Cc1cc(C(=O)Nc2cccc(/C=C/C(=O)O)c2)c(C)o1`, for which the inhibition was 5.6%.

On to `CCOC(=O)N1CCN(C(=O)c2ccccc2NC(=O)c2ccc(C(C)(C)C)cc2)CC1`, for which the inhibition was 4.9%. For the molecule `Cc1ccc(C)c(Sc2ccc(NC(=O)CCl)cc2)c1`, the inhibition is -19.5%. For `CCCC(=O)N(CCN1CCOCC1)c1nc2c(C)ccc(C)c2s1`, the inhibition was 10.7%. In the case of `CNC(=O)C(=O)NCC1OCCN1S(=O)(=O)c1ccc(OC)c(OC)c1` (centres undefined) it was -11.3%.

Source of the values: PubChem BioAssay AID1566 (Sanford-Burnham Center for Chemical Genomics, 2009).
